The target in assay [1] is Serine/threonine-protein kinase PLK3 (Homo sapiens) (UniProt Q9H4B4). As to conditions: at 1 µM; call rule not given here.
The target is the same in assay [2]. Particulars: at 10 µM.
The target of assay [3] is T1, cAMP-dependent protein kinase catalytic subunit PRKX (Homo sapiens) (UniProt P51817).
T1 sequence (whole entry): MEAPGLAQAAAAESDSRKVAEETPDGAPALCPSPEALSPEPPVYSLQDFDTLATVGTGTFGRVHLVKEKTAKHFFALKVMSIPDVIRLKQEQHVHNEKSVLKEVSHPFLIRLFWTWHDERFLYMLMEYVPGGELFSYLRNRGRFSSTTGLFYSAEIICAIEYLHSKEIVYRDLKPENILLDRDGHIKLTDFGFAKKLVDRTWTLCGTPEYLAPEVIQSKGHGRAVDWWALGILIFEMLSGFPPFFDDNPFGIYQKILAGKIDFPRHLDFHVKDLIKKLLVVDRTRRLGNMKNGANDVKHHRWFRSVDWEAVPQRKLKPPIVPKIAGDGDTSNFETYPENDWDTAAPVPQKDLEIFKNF
Particulars: at 1 µM.

The target of assay [4] is T1, cAMP-dependent protein kinase catalytic subunit PRKX (Homo sapiens). As to conditions: at 10 µM.
The target in assay [5] is Protein-tyrosine kinase 2-beta (Homo sapiens) (UniProt Q14289). Particulars: at 1 µM.
Chain of Protein-tyrosine kinase 2-beta (Homo sapiens) (Q14289 whole entry, looked up): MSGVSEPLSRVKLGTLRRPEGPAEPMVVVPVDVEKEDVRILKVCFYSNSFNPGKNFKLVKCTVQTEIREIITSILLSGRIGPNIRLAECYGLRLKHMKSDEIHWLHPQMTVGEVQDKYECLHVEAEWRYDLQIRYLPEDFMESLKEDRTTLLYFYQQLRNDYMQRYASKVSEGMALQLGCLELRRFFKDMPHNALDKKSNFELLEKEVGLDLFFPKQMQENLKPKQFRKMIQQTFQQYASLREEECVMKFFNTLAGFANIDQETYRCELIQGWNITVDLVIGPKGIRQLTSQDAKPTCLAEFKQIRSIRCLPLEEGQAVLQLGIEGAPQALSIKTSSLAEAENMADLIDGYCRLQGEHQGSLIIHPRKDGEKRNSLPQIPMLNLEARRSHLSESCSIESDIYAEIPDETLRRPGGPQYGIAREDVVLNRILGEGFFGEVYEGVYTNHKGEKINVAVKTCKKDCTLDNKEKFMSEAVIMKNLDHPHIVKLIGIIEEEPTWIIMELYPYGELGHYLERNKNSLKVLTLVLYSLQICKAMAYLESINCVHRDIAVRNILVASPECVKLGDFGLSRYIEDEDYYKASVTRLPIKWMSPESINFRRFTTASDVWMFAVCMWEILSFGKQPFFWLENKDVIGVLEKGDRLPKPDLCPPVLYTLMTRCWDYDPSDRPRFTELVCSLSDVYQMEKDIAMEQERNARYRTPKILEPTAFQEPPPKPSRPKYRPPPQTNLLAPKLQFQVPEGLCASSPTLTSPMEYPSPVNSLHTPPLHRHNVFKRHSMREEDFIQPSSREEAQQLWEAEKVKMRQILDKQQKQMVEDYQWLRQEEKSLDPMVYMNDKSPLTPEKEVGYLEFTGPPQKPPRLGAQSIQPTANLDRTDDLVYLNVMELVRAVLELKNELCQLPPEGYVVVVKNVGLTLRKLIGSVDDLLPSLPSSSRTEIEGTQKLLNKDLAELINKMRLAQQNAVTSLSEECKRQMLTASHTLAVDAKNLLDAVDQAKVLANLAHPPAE
Assay [6] has the same target. As to conditions: at 10 µM.
Assay [7] addresses Receptor-interacting serine/threonine-protein kinase 2 (Homo sapiens) (UniProt O43353). Particulars: at 1 µM.
The target is the same in assay [8]. As to conditions: at 10 µM.
The target in assay [9] is Rho-associated protein kinase 1 (Homo sapiens) (UniProt Q13464). As to conditions: at 1 µM.
Chain of Rho-associated protein kinase 1 (Homo sapiens) (Q13464 2-1354 limits assumed): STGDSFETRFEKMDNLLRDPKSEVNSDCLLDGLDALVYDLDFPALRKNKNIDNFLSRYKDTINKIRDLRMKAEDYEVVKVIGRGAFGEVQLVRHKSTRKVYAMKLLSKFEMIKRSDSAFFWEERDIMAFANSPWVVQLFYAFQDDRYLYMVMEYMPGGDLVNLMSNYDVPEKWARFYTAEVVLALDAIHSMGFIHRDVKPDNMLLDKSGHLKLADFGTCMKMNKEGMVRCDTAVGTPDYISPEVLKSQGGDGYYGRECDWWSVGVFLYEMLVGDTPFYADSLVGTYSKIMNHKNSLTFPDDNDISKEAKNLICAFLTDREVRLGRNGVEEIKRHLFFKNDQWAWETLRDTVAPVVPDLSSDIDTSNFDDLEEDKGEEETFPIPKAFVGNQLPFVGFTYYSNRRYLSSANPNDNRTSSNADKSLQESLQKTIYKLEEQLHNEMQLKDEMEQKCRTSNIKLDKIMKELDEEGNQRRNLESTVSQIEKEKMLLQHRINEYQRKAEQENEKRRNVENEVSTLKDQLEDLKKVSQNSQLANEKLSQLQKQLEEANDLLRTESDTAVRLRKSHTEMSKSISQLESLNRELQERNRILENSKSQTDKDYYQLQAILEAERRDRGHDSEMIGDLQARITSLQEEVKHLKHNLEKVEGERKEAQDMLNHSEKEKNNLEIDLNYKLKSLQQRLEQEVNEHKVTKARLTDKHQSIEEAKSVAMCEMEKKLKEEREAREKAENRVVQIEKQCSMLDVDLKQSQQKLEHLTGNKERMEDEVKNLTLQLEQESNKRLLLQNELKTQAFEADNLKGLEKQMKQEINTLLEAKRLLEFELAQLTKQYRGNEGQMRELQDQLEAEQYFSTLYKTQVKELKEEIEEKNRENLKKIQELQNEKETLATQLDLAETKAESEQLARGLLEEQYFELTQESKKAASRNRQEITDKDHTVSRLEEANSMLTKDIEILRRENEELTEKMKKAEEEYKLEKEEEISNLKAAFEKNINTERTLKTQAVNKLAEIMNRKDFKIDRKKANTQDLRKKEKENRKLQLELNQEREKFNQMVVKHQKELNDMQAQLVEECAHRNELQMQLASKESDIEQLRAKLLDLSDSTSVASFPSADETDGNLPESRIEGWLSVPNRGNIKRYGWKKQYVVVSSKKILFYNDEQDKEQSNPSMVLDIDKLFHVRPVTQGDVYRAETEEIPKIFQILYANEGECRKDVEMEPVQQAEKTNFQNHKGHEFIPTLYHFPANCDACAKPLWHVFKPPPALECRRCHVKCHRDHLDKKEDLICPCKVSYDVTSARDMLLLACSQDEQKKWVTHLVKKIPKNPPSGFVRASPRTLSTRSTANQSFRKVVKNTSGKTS
The target is the same in assay [10]. Particulars: at 10 µM.

Chain of Serine/threonine-protein kinase PLK3 (Homo sapiens) (Q9H4B4 whole entry, looked up): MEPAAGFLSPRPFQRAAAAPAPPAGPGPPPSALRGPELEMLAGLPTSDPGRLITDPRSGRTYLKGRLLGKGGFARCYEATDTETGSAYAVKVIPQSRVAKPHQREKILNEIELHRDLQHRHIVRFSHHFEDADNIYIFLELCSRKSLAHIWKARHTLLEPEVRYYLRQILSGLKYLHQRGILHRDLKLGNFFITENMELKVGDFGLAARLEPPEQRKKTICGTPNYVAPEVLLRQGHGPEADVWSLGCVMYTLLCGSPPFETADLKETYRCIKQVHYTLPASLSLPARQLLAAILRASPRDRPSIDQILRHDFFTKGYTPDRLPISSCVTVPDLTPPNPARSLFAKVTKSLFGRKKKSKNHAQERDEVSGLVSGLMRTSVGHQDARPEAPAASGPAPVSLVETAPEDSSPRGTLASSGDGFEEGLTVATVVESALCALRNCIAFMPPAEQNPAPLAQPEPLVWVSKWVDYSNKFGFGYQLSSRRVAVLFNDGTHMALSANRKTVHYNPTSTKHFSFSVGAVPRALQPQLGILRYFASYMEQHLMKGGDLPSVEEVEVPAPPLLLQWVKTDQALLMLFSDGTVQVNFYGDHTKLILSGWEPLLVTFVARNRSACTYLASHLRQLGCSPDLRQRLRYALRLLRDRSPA
Chain of Receptor-interacting serine/threonine-protein kinase 2 (Homo sapiens) (O43353 whole entry): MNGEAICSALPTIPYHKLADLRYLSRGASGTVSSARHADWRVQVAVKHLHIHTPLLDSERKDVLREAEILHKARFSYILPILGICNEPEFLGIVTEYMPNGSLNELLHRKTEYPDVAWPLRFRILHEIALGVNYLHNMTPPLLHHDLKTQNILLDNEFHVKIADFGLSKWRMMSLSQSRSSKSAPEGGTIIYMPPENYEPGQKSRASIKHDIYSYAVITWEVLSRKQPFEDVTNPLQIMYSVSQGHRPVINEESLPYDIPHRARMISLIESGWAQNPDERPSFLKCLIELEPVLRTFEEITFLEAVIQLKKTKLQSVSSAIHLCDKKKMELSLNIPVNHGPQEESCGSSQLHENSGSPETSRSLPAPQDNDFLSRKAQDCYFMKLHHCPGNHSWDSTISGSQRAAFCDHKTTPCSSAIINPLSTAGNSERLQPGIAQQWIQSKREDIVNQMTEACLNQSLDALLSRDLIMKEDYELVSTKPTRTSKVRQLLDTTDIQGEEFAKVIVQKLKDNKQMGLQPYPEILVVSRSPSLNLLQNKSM

Take `CO[C@H]1C[C@@H]2CC[C@@H](C)[C@@](O)(O2)C(=O)C(=O)N2CCCC[C@H]2C(=O)O[C@H]([C@H](C)C[C@@H]2CC[C@@H](O)[C@H](OC)C2)CC(=O)[C@H](C)/C=C(\C)[C@@H](O)[C@@H](OC)C(=O)[C@H](C)C[C@H](C)/C=C/C=C/C=C/1C`: the residual activity in [1] is 93% (inactive); in assay [2] it was 94%; in [3], 98%; in [4], 94%; in [5], 119%; in assay [6] it was 99%. Further, the residual activity in assay [7] is 84%; in assay [8], 84%; in [9], 127%; in [10], 140%.

`CCN(CC)C(=O)c1ccc(Nc2nc(OCC3CCCCC3)c3nc[nH]c3n2)cc1`: the residual activity is 101% (inactive) in assay [1]; 101% in assay [3]; 23% in assay [4]; 22% in assay [5]; 0% in assay [6]; 74% in [7]. The residual activity is 41% in [8] and 23% in [10].

As for `Cn1cnc2cc3c(Nc4cccc(Br)c4)ncnc3cc21`, the residual activity in [1] was 95% (inactive); in [2], 92%; in assay [3] it was 108%; in assay [4] it was 110%; in assay [5] it was 119%; in assay [6] it was 77%. Moreover, the residual activity worked out at 26% in [7], 20% in [8], 104% in assay [9] and 110% in [10].

Turning to `O=C1Nc2ccc(Br)cc2/C1=C\c1cc2c([nH]1)CCCC2`, the residual activity is 113% in assay [3]; 102% in assay [4]; 75% in [5]; 49% in assay [6]; 119% in assay [9]; 116% in assay [10].

In the case of `Nc1cccc(-c2cc3c(Oc4cccc(O)c4)ncnc3[nH]2)c1`, the residual activity is 99% (inactive) in assay [1]; 74% in [2]; 85% in assay [3]; 70% in assay [4]; 25% in assay [5]; 5% in assay [6]. The values for the residual activity in assay [7], in [8] and in [10] were 18%, 11% and 97%, respectively.

Consider `Oc1c2ccccc2c2c3c(cccc13)N=N2`, for which the residual activity in assay [1] is 94% (inactive); in assay [2], 82%; in assay [3], 86%; in assay [4] it was 70%; in assay [5], 68%; in assay [6], 23%. Moreover, the residual activity in [7] is 70%; in assay [8] it was 52%; in assay [10], 95%.

For `Oc1ccc(-c2nc(-c3ccc(F)cc3)c(-c3ccncc3)[nH]2)cc1`, the residual activity in assay [1] is 109% (inactive); in assay [2], 90%; in assay [5] it was 111%; in assay [6] it was 86%; in assay [7], 24%; in [8] it was 14%. Also, the residual activity was determined as 117% in [9] and 100% in assay [10].

Take `Cc1ccc(S(=O)(=O)/C=C/C#N)cc1`: the residual activity in assay [1] was 103% (inactive); in assay [2], 97%; in assay [3], 91%; in assay [4], 101%; in assay [5] it was 102%; in assay [6], 104%. Moreover, the residual activity in assay [7] stood at 88%; in assay [8] it was 88%; in assay [9], 119%; in assay [10], 106%.

Take `O=C1Nc2ccccc2/C1=C1/Nc2ccccc2/C1=N\OCCC(O)CO` (centres undefined): the residual activity is 66% in assay [3]; 41% in assay [4]; 7% in assay [5]; 2% in [6]; 58% in [7]; 50% in assay [8]. Besides, the residual activity in assay [9] stood at 114%; in assay [10], 98%.

In the case of `NC(=O)c1ccc2[nH]c(-c3ccc(Oc4ccc(Cl)cc4)cc3)nc2c1`, the residual activity in [1] is 97% (inactive); in assay [2] it was 91%; in assay [3], 72%; in [4], 112%; in assay [5] it was 100%; in [6], 86%. Besides, the residual activity turned out to be 82% in [7], 66% in [8], 123% in assay [9] and 118% in assay [10].

Take `c1ccc(-c2n[nH]c3c2oc2ccccc23)cc1`: the residual activity in assay [1] was 100% (inactive); in assay [2], 90%; in assay [3], 88%; in [4] it was 94%; in assay [7], 97%; in [8], 64%. For the same compound, the residual activity is 114% in [9] and 126% in assay [10].

For `CC(=O)c1ccc(N2CCOCC2)cc1O`, the residual activity in assay [1] was 90% (inactive); in [2], 92%; in assay [3] it was 106%; in [4] it was 95%; in [6] it was 103%; in assay [7], 95%. For the same compound, the residual activity in assay [8] turned out to be 81%.

As for `CCN(CC)CCCCN1c2ccccc2Oc2ccc(Cl)cc21`, the residual activity in [1] is 101% (inactive); in assay [2], 99%; in assay [3] it was 109%; in assay [4], 101%; in [5], 131%; in assay [6], 115%. Moreover, the residual activity turned out to be 105% in [7], 85% in assay [8], 113% in assay [9] and 121% in assay [10].

Regarding `c1ccc2c(-c3ccncc3)c[nH]c2c1`, the residual activity in assay [1] is 91% (inactive); in assay [2], 94%; in assay [3], 48%; in [4], 16%; in [6], 93%; in assay [7], 87%. The values for the residual activity in assay [8] and in [10] were 59% and 78%, respectively.

As to `CC(C)n1cnc2c(NCc3ccccc3)nc(NCCCO)nc21`, the residual activity in assay [1] is 98% (inactive); in assay [2], 95%; in assay [3], 130%; in assay [4], 88%; in [5], 102%; in assay [6], 83%. The residual activity turned out to be 69% in assay [7], 51% in assay [8], 109% in assay [9] and 100% in [10].

Regarding `O=Nc1c(-c2c(O)[nH]c3ccccc23)[nH]c2ccccc12`, the residual activity in [1] was 96% (inactive); in assay [2] it was 91%; in assay [3], 48%; in assay [4], 33%; in assay [5], 14%; in assay [6], 2%. Further, the residual activity in [7] was determined as 60%; in assay [8], 27%; in [9] it was 108%; in assay [10], 92%.

As for `c1ccc(-c2n[nH]cc2-c2ccnc3ccccc23)nc1`, the residual activity in [1] was 99% (inactive); in [2] it was 94%; in assay [3] it was 96%; in [4] it was 94%; in [5], 109%; in assay [6] it was 96%. Further, the results for the residual activity in assay [7], in assay [8] and in assay [10] were 29%, 16% and 127%, respectively.

For the compound `N#Cc1cnc2cnc(NCc3cccnc3)cc2c1Nc1ccc(F)c(Cl)c1`, the residual activity was 96% in [2]; 95% in assay [3]; 87% in [4]; 66% in assay [5]; 45% in assay [6]; 100% in assay [7]. Besides, the residual activity is 96% in assay [8], 37% in [9] and 19% in assay [10].

For orientation: residual activity means the signal under treatment as a percentage of the control signal.
